High-throughput results from PubChem BioAssay.
PolyA inh – polyadenylation inhibitors in yeast reporter cells, primary screen, luminescence, S. cerevisiae; hit rate 0.02% among 300,000; activity score, % at 12 µM; S. cerevisiae SKY197-pL101 polyadenylation reporter, beta-gal luminescence; efflux-impaired pdr1/pdr3 knockout yeast; score 100 = 6 SD above DMSO;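 active = lowest replicate activity score at least 50, where 100 means six control SD above control mean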;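 note: yeast exposed to compound for 9 h at 30 °C; higher score means more reporter readthrough which indicates perturbed polyadenylation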
ZTA DNA inh – counter-screen for EBNA-1 inhibitors: inhibitors of Epstein-Barr virus ZTA. hit rate 0.15% among 320,000. inhibition, % at 11 µM. P03206. ZTA-DNA binding, fluorescence polarization. AID 2234; in the data active = inhibition above about 33%
dFosB act-1 – activators of delta FosB homodimer, primary screen, biochemical, fluorescence polarization, TAMRA-CDK5 oligo, single point; Protein FosB (Mus musculus), P13346; purified delta FosB; percent of positive-control signal above neutral wells; activation, % at 25 µM; hit rate 0.99% among 340,000; AID 493131, 2011;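 active = mean activation above about 17%, with every replicate also reaching it, limit read from the data, passing the limit was not always enough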
Target sequence (P13346 whole entry, looked up): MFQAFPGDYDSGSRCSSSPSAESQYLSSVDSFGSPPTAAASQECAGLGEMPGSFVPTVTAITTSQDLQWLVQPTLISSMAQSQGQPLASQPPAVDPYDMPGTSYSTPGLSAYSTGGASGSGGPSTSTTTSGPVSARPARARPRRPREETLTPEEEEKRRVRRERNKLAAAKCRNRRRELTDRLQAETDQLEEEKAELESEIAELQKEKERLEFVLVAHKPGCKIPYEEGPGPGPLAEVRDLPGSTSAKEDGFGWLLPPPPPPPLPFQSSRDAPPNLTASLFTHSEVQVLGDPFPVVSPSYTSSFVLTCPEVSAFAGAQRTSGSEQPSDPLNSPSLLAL
NALP3 yeast inh – NALP3 inflammasome inhibitors in reconstituted yeast, primary screen, luminescence, uHTS | inhibition, % at 10 µM | AID 2825, 2010 | Yeast reconstituted NLRP3/ASC/caspase-1, beta-gal luminescence, 24 h | hit rate 0.39% among 330,000;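 active = inhibition of 50% or more; inactive = inhibition below 50%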;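 note: plate controls were induced DMSO wells for no effect and uninduced yeast grown without galactose for full effect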
EBNA-1 inh – EBNA-1 DNA-binding inhibitors, primary screen, biochemical, fluorescence polarization; inhibition, % at 14.8 µM; hit rate 0.34% among 300,000; AID 1950, 2009; in the data active = inhibition above about 28%
NALP1 inh – NALP1 inflammasome inhibitors in reconstituted yeast, colorimetric, S. cerevisiae, triplicate retest. S. cerevisiae NALP1/ASC/caspase-1 growth, X-gal OD620, 72 h. inhibition, % at 10 µM. hit rate 0.61% among 280,000. AID 2071, 2009; in the data active = inhibition mostly above about 24%, no sharp cut-off; inactive = mostly below about 32%
dFosB act-2 – activators of mouse delta FosB DNA binding, confirmation, biochemical, fluorescence polarization, TAMRA-CDK5 oligo, cherry-picked samples. shares compounds with dFosB act-1. purified delta FosB; normalised: neutral wells 0, positive control 100. activation, % at 24.9 µM. 2,400 tested, under 10 active. AID 588690, 2011;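 active = highest replicate activation at or above 34% and every replicate reaching that threshold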;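 note: higher polarization means more probe DNA bound by delta FosB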
The depositor's hits bear a star; nt = no result shown. Only some compounds are listed: those with a hit (about 2.2% of all), similar ones and a draw of the others.

SMILES	PolyA inh	ZTA DNA inh	dFosB act-1	NALP3 yeast inh	EBNA-1 inh	NALP1 inh	dFosB act-2
COc1ccc(C(=O)Nc2ccc(O)c3ccccc23)cc1OC	-5.0	6.3	-2.0	11.1	4.1	nt	nt
COc1ccc2cc3c(N)nn(C(=O)c4cccc(F)c4)c3nc2c1	-0.4	2.9	50.9*	-9.6	0.5	nt	-2.3
O=c1cc(/N=C/c2coc3c(ccc4ccccc43)c2=O)[nH]c(=S)[nH]1	-12.3	-4.1	43.3*	30.2	10.0	14.1	-1.2
CCOC(=O)C1(Cc2cccc(OC)c2)CCN(C/C=C/c2ccc(OC)cc2)CC1	-4.0	-8.6	-8.7	30.4	-13.3	10.5	nt
Cc1nn(CC(=O)NCCc2cccs2)c(=O)c2cc3ccccc3n12	12.1	-4.7	26.4*	-3.8	0.3	6.9	3.8
COC(=O)c1ccc(C(=O)Nc2ccc3c(c2)C(=O)NC3=O)cc1	8.6	23.4	85.8*	7.7	-2.2	nt	5.6
O=C(CCCn1c(=O)oc2ccccc21)Nc1ccccc1	nt	nt	1.4	15.1	nt	nt	nt
O=C(Nc1ccc2nn(-c3ccc(F)cc3)nc2c1)c1cccnc1	-21.3	-2.0	30.3*	14.9	-3.6	8.3	2.3
O=C(COC(=O)CCNS(=O)(=O)c1ccc(Cl)cc1)Nc1ccccc1OC(F)F	nt	nt	2.6	16.3	nt	nt	nt
CCOc1cc(/C=N/NC(=O)c2ccc(CN3CCOCC3)cc2)ccc1OCc1ccccc1	-3.0	-3.4	20.7*	8.6	-0.8	16.9	-3.5
CCCC(C)NC(=O)c1cc(S(=O)(=O)N2CCCCCC2)ccc1OC (configuration not stated)	nt	-16.4	-9.4	10.6	nt	nt	nt
Cc1ccc(S(=O)(=O)N2CCN(C(=O)CNC(=O)c3ccc(Br)o3)CC2)cc1	0.8	8.7	-7.2	18.4	11.8	nt	nt
O=C(O)c1ccc(C(=O)c2cc([N+](=O)[O-])cc([N+](=O)[O-])c2)cc1	nt	nt	10.6	nt	nt	nt	nt
Cc1cc(C)c2cc(CN(CCO)C(=O)Nc3ccc(Cl)cc3)c(=O)[nH]c2c1	3.4	11.8	nt	18.2	1.9	-1.3	nt
O=C(Nc1ccc2c(c1)C(=O)NC2=O)c1ccc(Cl)s1	2.8	8.3	53.9*	7.4	10.1	4.4	0.0
COCc1nc2oc3ccccc3c(=O)c2cc1C(=O)OC	3.7	6.8	-2.6	5.1	12.1	7.6	nt
NS(=O)(=O)c1ccc(CNC(=O)c2ccc(NS(=O)(=O)c3ccc4[nH]c(=O)[nH]c4c3)cc2)cc1	-5.3	5.4	-11.2	3.0	-0.9	nt	nt
O=C(COc1ccc2ccccc2c1Br)Nc1ncn[nH]1	24.5	-5.1	25.5*	10.1	27.0	9.2	5.7
Cc1ccc(OCCCCN2CCC(C)CC2)c(Br)c1	-101.7	6.4	-2.1	28.4	0.3	40.9	nt
Cc1ccc(C)c(OCc2cc(C(=O)N3CC[C@@H]4CCCC[C@H]4C3)no2)c1	-2.2	5.2	-8.7	5.7	4.4	-6.2	nt
Cc1ccc2c(C)nc(N/C(N)=N/S(=O)(=O)c3ccccc3)nc2c1	4.9	-0.4	25.3*	19.8	21.8	3.5	-5.3
O=C(Nc1ccc2c(c1)C(=O)NC2=O)c1cccc(Cl)c1	-25.1	1.8	25.3*	2.6	-0.7	16.7	1.5
CCOc1ccc(-n2c(SCC(=O)N3CCc4ccccc43)nnc2-c2c[nH]c3ccccc23)cc1	7.8	-9.0	27.2*	9.1	17.4	26.0	3.7
COc1cc2[nH]c(=O)n(Cc3ccc(C(=O)N4CCC(N5CCCCC5)CC4)cc3)c(=O)c2cc1OC	0.4	0.1	33.6*	-1.5	-5.3	21.8	0.1
O=C(CNC(=O)c1ccc(Cl)cc1Cl)OCc1cn2cc(Br)ccc2n1	nt	nt	-7.9	5.0	nt	nt	nt
O=C(CN1C(=O)S/C(=C\c2ccccn2)C1=O)Nc1ccccc1	nt	nt	60.5*	6.6	nt	7.1	4.9
